# Data: PubChem BioAssay AID651815 (National Center for Advancing Translational Sciences (NCATS), 2012)
# Screen size: about 2,100 compounds; about 1,100 (52%) were called active. Not shown: some 29% with an inconclusive outcome. Calls follow the shape of the dose curve; as a rule, active = well fitted inhibition curve with a large enough effect; inconclusive = small, poorly fitted or top-dose-only effect; inactive = no such curve, though single readings can be large or run the other way. So high a share suggests a set chosen from earlier hits. The list shows a part of the results.
# Molecular target: DNA dC->dU-editing enzyme APOBEC-3F (Homo sapiens) (UniProt Q8IUX4)
# Assay: qHTS for inhibitors of Vif-A3F interactions: Cherry picks counterscreen; also: nearly all actives have a fitted effect of over 65% in size
# Settings: HeLa A3F-eYFP/Vif cells, eYFP fluorescence, 24 h; series mostly up to 46.1 µM
# Outline: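 HeLa cells stably expressing A3F-eYFP and Vif, cultured overnight, then treated 24 h at 37 degrees C with compounds at several concentrations; yellow fluorescence (488 nm Ex/500-530 nm Em) imaged on Acumen; MG132 positive control.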
# Potency is read from the fitted curve at half-maximal effect.
# DNA dC->dU-editing enzyme APOBEC-3F (Homo sapiens), sequence (Q8IUX4 whole entry, looked up): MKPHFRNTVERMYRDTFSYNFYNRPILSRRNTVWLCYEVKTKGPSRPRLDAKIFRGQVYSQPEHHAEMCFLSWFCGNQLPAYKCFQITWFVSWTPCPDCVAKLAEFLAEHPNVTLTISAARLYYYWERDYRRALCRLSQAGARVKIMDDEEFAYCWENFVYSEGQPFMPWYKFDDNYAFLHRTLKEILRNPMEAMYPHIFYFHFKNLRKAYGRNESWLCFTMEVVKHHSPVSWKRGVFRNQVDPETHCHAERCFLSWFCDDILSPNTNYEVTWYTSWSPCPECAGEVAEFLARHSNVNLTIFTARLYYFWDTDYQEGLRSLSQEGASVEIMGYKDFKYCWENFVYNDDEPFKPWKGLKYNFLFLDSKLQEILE
row,SMILES,Potency
1,CCOC(=O)N1CCN(C(=O)c2ccccc2-c2ccccc2)CC1,2.8 µM (active)
2,CCn1c(SCC(=O)N/N=C/c2ccc(C)s2)nc2ccccc21,4.98 µM (active)
3,Cc1cccc2cc3c(N)c(C(=O)Nc4ccc(N5CCOCC5)cc4)sc3nc12,12.5 µM (active)
4,CCOc1ccc(S(=O)(=O)N(CC(=O)N/N=C/c2ccc(-c3ccc([N+](=O)[O-])cc3)o2)c2ccccc2)cc1,3.53 µM (active)
5,O=c1[nH]c2ccccc2nc1/C=C(\O)c1cccs1,16.4 µM (active)
6,Brc1ccc2c(c1)C(c1cccnc1)=NNC(c1cccs1)=N2,14 µM (active)
7,CCc1c(C)nc(SCC(=O)c2cccs2)c(C#N)c1C,inactive
8,C=CCOc1c(Cl)cc(C(=S)N2CCCC2)cc1OCC,14 µM (active)
9,COc1c(-c2ccc(O)c(O)c2)oc2cc(O)cc(O)c2c1=O,12.5 µM (active)
10,C=CCN1C(=O)/C(=C/c2ccc(O)c(OC)c2)S/C1=N/c1nccs1,inactive
11,Nc1cccc(CCc2nc3cc4ccccc4cc3[nH]2)c1,4.44 µM (active)
12,CCOC(=O)Nc1cc2c(c(N)n1)N=C(c1ccccc1)CN2,0.116 µM (active)
13,O=C(CSc1nc2ccccc2s1)c1cc2ccccc2o1,inactive
14,Cc1cccc(Cn2c(=O)n(CCCC(=O)NCc3ccco3)c(=O)c3ccccc32)c1,8.86 µM (active)
15,CCN1C(=O)/C(=C2/Sc3ccc(OC)cc3N2C)SC1=Nc1cccc(O)c1,17.7 µM (active)
16,COc1ccccc1CCC(=O)Nc1ccc2c(c1)c(=O)n(C)n2-c1cccs1,3.14 µM (active)
17,Clc1ccc(/C=N/NC2=Nc3cccc4cccc2c34)cc1,18.4 µM (active)
18,Cc1oc(C)c2c(=O)ccc3c(c12)OC(N)=C(C#N)C3c1ccc(F)cc1 (centres undefined),inactive
19,CC1=CC(C)(C)NC(=S)N1c1ccc2ccccc2c1,inactive
20,COc1cccc(C(=O)c2sc3nc(-c4ccccc4)cc(C(F)(F)F)c3c2N)c1,2.06 µM (active)
21,CC#Cc1cc2c(cc1O)CCC1C2CCC2(C)C(O)CCC12 (centres undefined),5.59 µM (active)
22,Cn1cccc1/C=C1\SC(=Nc2cccc(O)c2)NC1=O,17.7 µM (active)
23,Cc1cc(C)nc(-n2nc(C)cc2NC(=O)c2ccc(F)cc2F)n1,inactive
24,O=C1NC(c2ccccc2Br)=N/C1=C\c1ccco1,inactive

row,SMILES,Potency
1,CN(C)c1ccc(/C=C/c2ccnc3ccc(N)cc23)cc1,23.1 µM (active)
2,Cc1ccccc1NC(=O)c1ccc2c(c1)c(C)c(C)n2Cc1ccccc1,6.51 µM (active)
3,COc1ccccc1N1C(=O)c2cccc3c(C(=O)O)ccc(c23)C1=O,inactive
4,S=C(NC1CCCCC1)N(CCc1ccccc1)CCc1ccccc1,inactive
5,O=C(CSc1n[nH]c(-c2ccccn2)n1)Nc1ccc(Cl)cc1,inactive
6,Cc1ccc(S(=O)c2ccc([N+](=O)[O-])c3nonc23)cc1 (centres undefined),inactive
7,C=C(C(=O)c1ccccc1)C(C)C(=C)C(=O)c1ccccc1,3.53 µM (active)
8,O=c1oc2c3c4c(cc2c(C(F)(F)F)c1CCN1CCOCC1)CCCN4CCC3,3.66 µM (active)
9,CCCN1C(=O)/C(=C/C=C2\N(CC)c3ccccc3C2(C)C)SC1=S,4.44 µM (active)
10,N#CC1=C(N)Oc2cc(N)ccc2C1C1CC=CCC1 (centres undefined),5.59 µM (active)
11,CCN(CC)c1ccc2c(c1)OC(N)=C(C#N)C2c1cccnc1 (centres undefined),14 µM (active)
12,Cc1ccc(C2=NN(C(=O)c3cccs3)C(c3ccccc3O)C2)cc1 (centres undefined),inactive
13,CN(C)c1ccc(/C=C/c2nccc3ccccc23)cc1,20.6 µM (active)
14,COc1ccc(-n2c(O)c(/C=N/NS(=O)(=O)c3ccc(C)c([N+](=O)[O-])c3)c3ccccc3c2=O)cc1OC,6.51 µM (active)
15,CC(=O)Nc1ccc(Nc2c3c4c(cccc4n(C)c2=O)C(=O)c2ccccc2-3)cc1,inactive
16,CC1=C/C(=C\C=C(C#N)C#N)N(C)c2ccccc21,3.26 µM (active)
17,COc1cc2c(cc1OC)C(C)N(C(=O)c1cc(C)on1)CC2 (centres undefined),0.994 µM (active)
18,CC1Sc2ccc(C(=O)NCc3ccccn3)cc2NC1=O (centres undefined),inactive
19,CC(=O)Nc1ccc2c(c1)Cc1ccc(Cl)cc1-2,inactive
20,COCCCNC(=S)N/N=C/c1ccc(OC)cc1,inactive
21,COc1ccc(C(=O)c2sc3nc4c(c(C(F)(F)F)c3c2N)CN(C(C)=O)CC4)cc1OC,23.1 µM (active)
22,COc1cccc(C2=CC(c3ccccc3)n3nnnc3N2)c1 (centres undefined),1.98 µM (active)
23,Cc1ccc(C2=NN(S(=O)(=O)c3ccccc3)C(c3ccccc3O)C2)cc1 (centres undefined),18.4 µM (active)
24,CCCN1C(=O)C(Cc2nc3ccccc3c(=O)n2CC)c2cc(Br)ccc21 (centres undefined),inactive

row,SMILES,Potency
1,CC(=O)Nc1ccc(C2=CC(=O)C[C@H](c3ccc(Cl)cc3)C2)cc1,20.6 µM (active)
2,CCOC(=O)/C(C#N)=C\C=C1C=CN(C)C=C1,inactive
3,O=C(N/N=C/c1ccc(Cl)cc1)c1cc(-c2cccnc2)nc2ccccc12,4.44 µM (active)
4,CCN1CCc2c(sc(NC(=O)c3ccc(S(=O)(=O)N(CC)c4ccccc4)cc3)c2C(N)=O)C1,12.5 µM (active)
5,S=C(NCc1ccco1)Nc1ccc(Cl)cn1,inactive
6,Cc1noc(C)c1CSc1nc2ccccc2c(=O)n1-c1ccccc1,3.53 µM (active)
7,O=C1Nc2ccc(Br)cc2C12NNc1ccccc1O2 (centres undefined),14 µM (active)
8,CCCn1c(CN2CCN(C(=O)OCC)CC2)nc2cc(NC(=O)C(C)C)ccc21,12.5 µM (active)
9,CCCCN(CCCC)S(=O)(=O)c1ccc(C(=O)Nc2sc3c(c2C(N)=O)CCN(CC)C3)cc1,25.9 µM (active)
10,COc1ccc(N=Cc2c(O)n(-c3cccc(C)n3)c(=O)c3ccccc23)c(OC)c1,23.1 µM (active)
11,COc1ccc(OC)c(Nc2nc(-c3ccncc3)nc3ccccc23)c1,inactive
12,CCOC(=O)c1c(CC(C)C)csc1/N=C/C1C(=O)CCCC1=O,inactive
13,CCn1c(SCC(=O)Nc2cccc(O)c2)nc2c1c(=O)n(C)c(=O)n2C,inactive
14,O=C(NNc1ncc(C(F)(F)F)cc1Cl)c1c(Cl)cccc1Cl,4.44 µM (active)
15,CCN1C/C(=C\c2cccc([N+](=O)[O-])c2)C(=O)/C(=C/c2cccc([N+](=O)[O-])c2)C1,2.5 µM (active)
16,O=C(O)c1ccc(N/N=C/C(Br)=C/c2ccccc2)cc1,inactive
17,Cc1ccc(C)c(N2CCN(C(=O)c3cccn4c(=O)c5sccc5nc34)CC2)c1,15.8 µM (active)
18,CC(Nc1oc(-c2ccc(COc3ccccc3)o2)nc1C#N)c1ccccc1 (centres undefined),inactive
19,CC(O)CN(CC(C)O)c1ccc2c(c1)Cc1cc([N+](=O)[O-])ccc1-2 (centres undefined),2.31 µM (active)
20,CCOC(=O)Nc1ccc2nc(-c3cscn3)[nH]c2c1,5.59 µM (active)
21,O=C(O)c1cc(-c2ccc(/C=C3/SC(=S)N(Cc4ccccc4)C3=O)o2)ccc1Cl,14.6 µM (active)
22,CN(C)c1ccc(/C=C/C(=O)c2c(O)c3ccccc3oc2=O)cc1,4.11 µM (active)
23,CCS(=O)(=O)N1N=C(c2ccc(C)cc2)CC1c1cc2ccc(OC)cc2nc1Cl (centres undefined),inactive
24,O=S(=O)(Nc1nc2ccccc2nc1N1CCN(c2ccccc2)CC1)c1ccc(F)cc1,18.4 µM (active)

row,SMILES,Potency
1,CN1CCc2c(sc(NC(=O)CSc3ccc(F)cc3)c2-c2nc3ccccc3s2)C1,14.6 µM (active)
2,O=C(Cn1c(=O)n(Cc2ccco2)c(=O)c2sc3ccccc3c21)Nc1ccccc1C(F)(F)F,23.1 µM (active)
3,COc1ccc(C(=O)C[n+]2cccc3cc(Cl)ccc32)cc1,20.6 µM (active)
4,CCCN1CCC(=NNc2ccc(S(=O)(=O)N3CCOCC3)cc2[N+](=O)[O-])CC1,3.96 µM (active)
5,CCCOc1ccc2cc(C(=O)NCc3ccccc3)c(=O)oc2c1,inactive
6,COc1cc2c(c(OC)c1OC)-c1ccc(N(C)CC(OC)OC)c(=O)cc1[C@@H](NC(C)=O)CC2,1.12 µM (active)
7,Cc1cccc(-n2c(N)c(-c3nc4ccccc4n3C)c3nc4ccccc4nc32)c1,inactive
8,Cc1ccccc1C1CC(c2cccs2)=NN1S(C)(=O)=O (centres undefined),inactive
9,CCc1ccc(CNC(=O)Cc2ccc(NC(=O)C3=C(C)OCCS3)cc2)cc1,1.12 µM (active)
10,COc1cc2ccccc2cc1C(=O)N/N=C/c1cccs1,1.77 µM (active)
11,CC(=O)c1cccc(-c2ccnc3c2CC(C(=O)NCc2ccc(F)c(F)c2)O3)c1 (centres undefined),3.96 µM (active)
12,CC(=O)/C(N=Nc1cc(C)ccc1O)=C(\C)O,16.4 µM (active)
13,CCC(=O)Nc1nc2ccc(NC(=O)c3cc(OC)c(OC)c(OC)c3)cc2s1,inactive
14,C1=Cc2ccccc2/C1=C\c1cc2c3c(c1)CCCN3CCC2,16.4 µM (active)
15,Cc1ccc(-c2cc(NC=O)c3ncc(-c4cnn(C)c4)n3c2)cc1,5.59 µM (active)
16,COc1ccc(-c2nnc(SCC(=O)NCc3ccccc3)nc2-c2ccc(OC)c(OC)c2)cc1OC,5.17 µM (active)
17,Cc1c(C(=O)C(=O)N2CCCc3ccccc32)c2ccccc2n1C,8.86 µM (active)
18,O=C1/C(=C/c2ccc(N3CCCC3)cc2)NC(=S)N1C1CC1,14.6 µM (active)
19,CCN(CC)c1ccc(/C=c2/sc3nnc(-c4ccccc4C)n3c2=O)cc1,16.4 µM (active)
20,COc1cccc(-c2cnc3c(NC=O)cc(-c4cc(OC)c(OC)c(OC)c4)cn23)c1,15.8 µM (active)
21,C/C(=N/N=C(\C)c1ccccc1O)c1ccccc1O,18.4 µM (active)
22,COc1ccc(S(=O)(=O)Nc2cccc3ccccc23)cc1,10.3 µM (active)
